# Experimental data taken from PubChem BioAssay AID2314 (National Center for Advancing Translational Sciences (NCATS), 2010).
# Among all 300,000 compounds or so, about 37,000 (12%) were called active. The list comes from a sample in which actives are over-represented; it also holds similar structures and randomly drawn compounds. Values without a mark were called inactive. No stated cut-off is given here; in the data, active means max response mostly above about 13% (no sharp cut-off); inactive means mostly below about 14%.
# Experiment: Cycloheximide Counterscreen for Small Molecule Inhibitors of Shiga Toxin; further: read at 38.3 µM for the half of the compounds with a filed dose; 0% is about no effect
# Details: cell reporter, cycloheximide protein synthesis inhibition counterscreen; hits give high values
row,SMILES,max response
1,O=C(NCc1ccco1)c1nn2cccnc2c1Cl,7.86%
2,Cc1c(C(=O)NCc2ccccc2)cnn1-c1ccccc1,22.7%
3,Cc1ccc(NC(=O)c2cc3ccccc3o2)cc1,43.9% (active)
4,COc1ccc(C(=O)CCc2ccccc2O)c(OC)c1,32.7% (active)
5,O=C(CCN1C(=O)c2ccncc2C1=O)Nc1ccc2c(c1)OCCO2,1.67%
6,CC(Oc1cccc(NC(=O)c2cccs2)c1)C(=O)c1ccccc1 (stereo not drawn),19.5% (active)
7,Cc1ccc2c(c1)C(c1ccccc1)N(C(=O)c1ccc(S(=O)(=O)N3CCOCC3)cc1)CC(=O)N2 (stereo not drawn),-1.59%
8,O=C(OCC(=O)N1CCCC1)c1ccco1,10.1%
9,O=C(O)CCS(=O)(=O)c1ccc(-c2ccccc2)cc1,-1.33%
10,COc1cc(NC(=S)NNC(=O)CC(C)C)c(OC)cc1Cl,-6.7%
11,CCCCCC(=O)Nc1ccc(C(=O)N/N=C/c2ccc([N+](=O)[O-])cc2)cc1,-2.53%
12,COc1ccc(C23NCCN2C(=O)c2ccccc23)cc1 (stereo not drawn),-7.41%
13,COc1cc(/C=N/NC(=O)c2ccccc2)ccc1OS(=O)(=O)c1ccccc1,10%
14,O=C(Nc1ccc([N+](=O)[O-])cc1)C1(c2ccccc2)CCOCC1,-3.32%
15,Cn1ccc(=NC=C(C#N)C#N)c2ccccc21,1.04%
16,CC(Cc1cccs1)NCc1ccc(Cl)cc1 (stereo not drawn),8.85%
17,S=C1NC(c2ccccc2)=NCN1c1ccc(Br)cc1,11.3%
18,CN(C)S(=O)(=O)c1cccc(NC(=S)NCc2ccc3c(c2)OCO3)c1,0.966%
19,O=C(Nc1ccncc1)c1cc2ccccc2o1,22.3% (active)
20,O=C(O)c1cc([N+](=O)[O-])c(Nc2cccc3ccccc23)c([N+](=O)[O-])c1,-2.68%
21,COC(=O)c1ccc(NC(=O)C23CC4CC(C2)CC(n2cnc(Cl)n2)(C4)C3)cc1,3.9%
22,CC(=NCc1ccco1)C1=C(O)c2ccccc2C1=O,24.6%
23,Cc1ccc(NC(=O)c2sc3nc(N)c(C#N)cc3c2N)cc1,41% (active)
24,c1ccc2[nH]c(-c3nc4ccccc4[nH]3)nc2c1,33.9% (active)

row,SMILES,max response
1,CCC(C(=O)NC1CCCCC1)N(C(=O)c1snc(C(N)=O)c1N)c1ccc(OC)cc1OC (stereo not drawn),-5.48%
2,O=C(Cc1ccccc1F)NC1CCSc2ccccc21 (stereo not drawn),-2.13%
3,Cn1cccc1C(=O)NC(=O)COC(=O)Cc1coc2ccc3ccccc3c12,4.33%
4,COc1cccc(OCc2cc(/C=N/NC(=O)c3nc(Cl)c(Cl)c(N)c3Cl)ccc2OC)c1,-1.62%
5,CCOC(=O)C1(Cc2cccc(OC)c2)CCN(C(C)COC)CC1 (stereo not drawn),12.7%
6,COc1cccc2[nH]c(C(=O)NCCc3ccccc3)cc12,42.7% (active)
7,COCCNC(=S)c1ccc(OC)cc1,5.78%
8,CC(C)[C@H](NC(=O)N1CC(=O)Nc2ccccc21)C(=O)N[C@@H](Cc1c[nH]c2ccccc12)C(=O)O,-2.21%
9,N#Cc1ccc(OCc2nnc(-c3ccc([N+](=O)[O-])cc3)o2)cc1,-2.49%
10,O=C(Nc1cccn(Cc2c(Cl)cccc2Cl)c1=O)c1ccc(Cl)cc1,1.71%
11,Cc1ccc(Cn2nnc3c(=O)[nH]c(C4CCN(S(=O)(=O)/C=C/c5ccccc5)CC4)nc32)cc1,-2.92%
12,CCC(C)(C)NC(=O)C(c1ccc(O)cc1)N(C(=O)Cn1nnc2ccccc21)c1ccc(NC(C)=O)cc1 (stereo not drawn),-2.51%
13,O=C(CCn1nnc2ccccc21)OCC(=O)c1ccc([N+](=O)[O-])cc1,-6.28%
14,O=C(Cn1c(=O)sc2ccccc21)Nc1nc2c(s1)CCCC2,3.35%
15,COc1cc(OC)cc(C(=O)OCC(=O)Nc2sccc2C(N)=O)c1,16.2% (active)
16,C=CCn1c(=O)c(C(=O)NCc2ccc3c(c2)OCO3)c(O)c2ccccc21,-4.21%
17,Cc1ccc(S(=O)(=O)N2CCN(C(=O)COC(=O)c3c(C)noc3C)CC2)c(C)c1,-2.98%
18,COc1ccccc1C(=O)Oc1ccc(N2C(=O)CCC2=O)cc1,-4.08%
19,CCc1c(C)nc(SCC(=O)NC2CCCC2)[nH]c1=O,4.69%
20,COC(=O)c1ccccc1NC(=O)c1ccccc1NS(C)(=O)=O,-1.19%
21,CCOC(=O)CCCN1CC(O)=C(c2nc3ccccc3s2)C1=N,6.59%
22,COc1cc(CC(=O)Nc2nc(-c3ccc(F)c(F)c3)cs2)cc(OC)c1OC,-5.65%
23,COCc1cc(C(C)=O)ccc1OC,-7.85%
24,Cc1cc(-c2nnc(CCC(=O)NC(c3ccccc3)c3ccccc3)o2)no1,25.2% (active)
